# Measured values reported in PubChem BioAssay (NCI).
# This is part of a sample that, as a whole, favours compounds with a hit. Of some 83,000 tested, about 20% had one in any assay.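 Cells were grown in 96-well plates and exposed to the test compound at a single concentration for 48 hours; results are reported as percent growth, with values below 10 considered active.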 Values without a mark were called inactive. Active and inactive are the calls of the source.
# Test system: NCI-H322M lung
# Assay: NCI-60 one-dose screen, 48 h (100 = growth as untreated, 0 = no growth, -100 = all killed)
# Conditions: 10 µM unless noted
row,SMILES,growth
1,Cc1ccc(C2CC(c3nc(-c4ccc(Cl)cc4)oc3C)=NN2C(=O)c2ccncc2)cc1 (stereo not given),93.3%
2,CSc1nc(C)c([N+](=O)[O-])c(N)n1,93.7%
3,[2H]C([2H])([2H])Oc1ccc(F)cc1/C=C/C(=O)/C=C(O)/C=C/c1cc(F)ccc1OC([2H])([2H])[2H],107%
4,COc1ccc(-c2nc3c(N)c(CO)cnc3s2)cc1,76%
5,O=S(=O)(NCCNc1nccc(-c2c(-c3ccc(F)c(O)c3)nc3sccn23)n1)c1ccc(F)cc1,47.6%
6,CCOC(=O)c1cnc2c(N=Nc3ccc(OC)cc3)c(N)nn2c1N,97.9%
7,COc1ccc(-c2nn(-c3ccccc3)cc2/C=C/C(=O)NNC(=O)Nc2ccc(C)cc2)cc1,99.6%
8,Oc1ccc(/C=C/c2ccc(O)cc2)cc1,58.5%
9,O=[N+]([O-])c1ccc(-c2cn3nc(-c4c[nH]c5ccccc45)sc3n2)cc1,84.9%
10,Oc1c(CN2CCOCC2)cc(COCc2ccccc2)c2cccnc12,14.7%
11,CCOC(=O)CC1CSC(Nc2ccccc2)=N1 (stereo not given),96.5%
12,CCc1n(Cc2ccc3ccccc3n2)cc[n+]1Cc1ccc2ccccc2n1,73.1%
13,O=P(O)(O)OCC1OC(n2cnc3c(NCc4ccco4)ncnc32)C(O)C1O (stereo not given),28.3%
14,COc1ccc(C2=CC(c3cc(OC)c(OC)c(OC)c3)n3ncnc3N2)cc1 (stereo not given),43%
15,C/C=C(\C)C(=O)N[C@H]1C(O)C[C@]2(C)C3CC[C@@]4(C)C(CC[C@@H]4C(C)N(C)C)C3CCC2C1O (stereo not given in full),65.2%
16,COc1cc(-c2nc3sccn3c2-c2ccnc(NCCNS(=O)(=O)c3ccc(Cl)cc3)n2)ccc1F,70.4%
17,CCCn1cnc2c(c1=N)C(c1ccc(F)cc1)c1sc3c(F)cccc3c1O2 (stereo not given),78.1%
18,C#CCNC(=O)[C@]1(C)CCC[C@@]2(C)[C@H]1CC=C1C=C(C(C)C)CC[C@@H]12,100%
19,N[C@H]1CCC[C@@H]1NCCCCN1C(=O)c2cccc3cc([N+](=O)[O-])cc(c23)C1=O,53.4%
20,CC1C=CC(OC(=O)C(C)(O)CCC(O)(C(=O)OC2CC(O)C(C(C)C)CC2(C)O)C(C)C)(C(C)C)CC1 (stereo not given),-89.9% [4.63 µM] (active)

row,SMILES,growth
1,C=CC(=O)Nc1ccc(Nc2nccc(-c3ccc(N4CCCC4)c(C#N)c3)n2)cc1,41.2%
2,CC(=O)OC(c1ccccc1)C1CCOC1=O (stereo not given),106%
3,COC(=O)CCC/C=C\C[C@H]1C=CC(=O)/C1=C/C[C@@H](O)C/C=C\CC(F)(F)F,46.9%
4,N#CC1=C(N)Oc2ccc3ccccc3c2C1c1ccc([N+](=O)[O-])cc1 (stereo not given),89.3%
5,COc1cc(-c2nc3c(ncc4ccc(=O)n(-c5ccccc5)c43)s2)cc(OC)c1OC,73.6%
6,Cc1ccc(-c2csc(N(C(=O)N3CCN(c4cc5c(cc4F)c(=O)c(C(=O)O)cn5C4CC4)CC3)c3ccccc3)n2)cc1,4.96% (active)
7,O=c1cc(-c2ccccc2)[nH]c2ncc(-c3ccc(F)cc3)n12,94.2%
8,COc1cc(-c2nc3cc(Cl)c(Cl)cc3[nH]2)ccc1OCC(=O)N=Nc1c(O)[nH]c2ccc(Cl)cc12,35.2%
9,NC(=O)c1c(NC(=O)c2cccs2)sc2c1CCC(=O)C2,77.2%
10,O=C(Oc1ccc(CCl)cc1)c1ccccc1,-91.4% (active)
11,O=C(Cc1ccc(/C=C/C(=O)c2ncc[nH]2)cc1)Nc1cc(C(F)(F)F)cc(C(F)(F)F)c1,96.4%
12,Nc1ncnc2c1N=C(c1ccc3c(c1)OCO3)CC(c1cccc(Nc3ccnc4cc(C(F)(F)F)ccc34)c1)N2 (stereo not given),94.3%
13,COc1cccc(/C=N/NC(=O)c2ccccc2N2CCCC2)c1O,49.6%
14,CCNc1ccc(-c2nc3ccccc3n3cccc23)cc1,76.7%
15,CN(C)CCCNC(=O)c1cncnc1Nc1ccc(OCc2cccc(F)c2)c(Cl)c1,4.56% (active)
16,O=C(NC1CC(F)C1)c1cc2cccnc2n1-c1ccc(Cl)c(Cl)c1 (stereo not given),97.3%
17,CN1CCN(c2ccc3nc4c(nc3c2C(F)(F)F)C(=O)c2ncccc2C4=O)CC1,36.6%
18,Cc1ccc(N2C(=O)CCC2=O)cc1,104%
19,CCN1C(=O)N(CC)C2C1NN=c1s/c(=C3\C(=O)N(CCC(C)C)c4ccccc43)c(=O)n12 (stereo not given),52.1%
20,CN(Cc1cnc2nc(N)nc(N)c2n1)c1ccc(C(=O)NC(CCC(=O)O)C(=O)O)cc1Br (stereo not given),69.6%
